In the library only some 3.5% were active in any assay of this set; here they are far more common.
Bead autofluor = flagged as autofluorescent in microsphere protease counterscreen | compound autofluorescence counterscreen, microsphere flow cytometry; hits give high values | fluorescence intensity (concentration not given with the values) | actives 3.1% (n = 360,000); in the data active means fluorescence intensity above about 16000; inconclusive means no clear call, values can overlap the other calls
BoNT A protease = BoNT/A light chain protease inhibitors, primary screen, biochemical, flow cytometry, MLPCN library | Botulinum neurotoxin type A light chain protease (Clostridium botulinum A str. ATCC 3502) | multiplex microsphere protease substrate cleavage | inhibition, % at 10 µM | actives 0.17% (n = 360,000) | AID 588499, 2011; in the data active means inhibition above about 30%; inconclusive means no clear call, values can overlap the other calls
Anthrax LF inh2 = Bacillus anthracis LF protease inhibitors, primary screen, biochemical, multiplex microsphere, MLPCN library; Lethal factor (Bacillus anthracis), P15917; multiplex microsphere protease cleavage assay; inhibition, % at 10 µM; actives 0.12% (n = 360,000); AID 588501, 2011; in the data active means inhibition above about 30%; inconclusive means no clear call, values can overlap the other calls
Target sequence (P15917 whole entry, looked up): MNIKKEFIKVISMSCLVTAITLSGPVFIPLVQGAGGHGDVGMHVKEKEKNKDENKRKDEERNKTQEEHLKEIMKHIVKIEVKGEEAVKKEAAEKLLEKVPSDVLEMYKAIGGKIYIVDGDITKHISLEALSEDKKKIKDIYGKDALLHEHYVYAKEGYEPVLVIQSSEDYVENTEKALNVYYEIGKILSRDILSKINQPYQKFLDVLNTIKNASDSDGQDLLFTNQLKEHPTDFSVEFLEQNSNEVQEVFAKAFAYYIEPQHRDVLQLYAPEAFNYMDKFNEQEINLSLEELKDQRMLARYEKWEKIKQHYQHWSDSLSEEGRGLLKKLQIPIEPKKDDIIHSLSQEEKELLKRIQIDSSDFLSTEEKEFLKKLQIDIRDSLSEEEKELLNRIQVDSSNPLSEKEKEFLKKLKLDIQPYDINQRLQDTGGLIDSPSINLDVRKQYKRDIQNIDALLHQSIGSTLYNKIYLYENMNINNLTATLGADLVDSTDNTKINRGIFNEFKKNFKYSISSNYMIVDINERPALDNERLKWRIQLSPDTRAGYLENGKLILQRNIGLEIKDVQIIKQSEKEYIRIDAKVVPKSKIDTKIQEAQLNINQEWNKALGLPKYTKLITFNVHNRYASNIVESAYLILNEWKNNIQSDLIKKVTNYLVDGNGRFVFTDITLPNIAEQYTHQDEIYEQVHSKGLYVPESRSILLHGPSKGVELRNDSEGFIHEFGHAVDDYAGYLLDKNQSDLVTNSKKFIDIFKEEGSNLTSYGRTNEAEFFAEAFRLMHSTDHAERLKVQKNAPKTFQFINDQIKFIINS
BoNT-F LC inh = BoNT/F light chain protease inhibitors, primary screen, biochemical, flow cytometry, MLPCN library. inhibition, % at 10 µM. Multiplex microsphere protease cleavage assay. Botulinum neurotoxin type F light chain protease (Clostridium botulinum). actives 0.22% (n = 360,000); in the data active means inhibition above about 35%, passing the limit was not always enough; inconclusive means no clear call, values can overlap the other calls
Vc quorum ag-1 = inducers of Vibrio cholerae quorum light production without autoinducers, primary screen, BH1578 luxS cqsA deficient, single point. AID 588436, 2011. V. cholerae BH1578 lux reporter, luminescence, 6 h. actives 0.16% (n = 350,000). activation, % at 18.7 µM; in the data active means activation mostly above about 9.7%, no sharp cut-off; inconclusive means no clear call, values can overlap the other calls; inactive means mostly below about 3.7%
Vc quorum ag-2 = V. cholerae lux activation without autoinducers – BH1578 luxS cqsA deficient, cherry-pick, plate reader, dose response. shares compounds with Vc quorum ag-1. V. cholerae BH1578 lux reporter, luminescence, 6 h. activation, % at 50 µM. 620 tested, under 10 active
BoNTA LC inh 1 = BoNT/A light chain protease inhibitors, confirmation, biochemical, flow cytometry, cherry pick 1. shares compounds with BoNT-F LC inh. multiplex microsphere protease assay. inhibition, % at 10 µM. actives 3% (n = 720); in the data active means inhibition above about 32%
BoNT-F LC CP1 = BoNT/F light chain protease inhibitors, confirmation, biochemical, flow cytometry, cherry pick 1; shares compounds with BoNT-F LC inh; multiplex microsphere protease cleavage assay; inhibition, % at 10 µM; 720 tested, under 10 active
LF protease CP1 = Bacillus anthracis LF protease inhibitors, confirmation, biochemical, multiplex microsphere, cherry pick 1. shares compounds with BoNT-F LC inh. multiplex microsphere protease cleavage assay. inhibition, % at 10 µM. 720 tested, under 10 active. AID 602142, 2011
Each line names hits and unclear results; the compound was inactive in the other large screens (follow-up assays come after a bar, where shown). Unless noted, how the calls were made is not given here.

CCOc1nc(-c2ccccc2)ccc1-c1noc(-c2ccncc2)n1	none
COC(=O)c1sc2ncccc2c1OCc1c(Cl)cccc1Cl	Bead autofluor 19174 | Vc quorum ag-2 inactive
Cc1cc(C)c(NC(=O)CCCN2CCN(C)CC2)c(C)c1	none
CC(C)(C)CNC(=O)c1cccc2c1C(=O)c1ccc(N3CCCC3)cc1S2(=O)=O	none
COC(=O)C(C)N(c1ccc(C)cc1)S(=O)(=O)c1c(C)[nH]c(=O)[nH]c1=O (stereo not drawn)	Vc quorum ag-1 111 | Vc quorum ag-2 inactive
Cc1ccc(S(=O)(=O)N2CCC[C@H]2C(=O)NCc2ccccc2Cl)cc1	none
CCN(CC)C(=O)c1nc(-c2cccc3ccccc23)no1	none
NC(=O)c1cc2cc(Cc3ccccc3Cl)ccc2oc1=O	none
CCOC(=O)c1cnc(-n2nc(C)cc2C)nc1N(C)C	Bead autofluor 22817 | Vc quorum ag-2 inactive
COc1cccc(OCC(=O)NC2CCCCC2)c1	Vc quorum ag-1 36.9 | Vc quorum ag-2 inactive
CC(C)n1c(SCC(=O)N2CCCC2)nc2c1c(=O)n(C)c(=O)n2C	none
CCOc1ccccc1NC(=O)Nc1ccc(Br)cc1C	none
COc1ccccc1NC(=O)Cc1csc(NC(=S)Nc2ccccc2)n1	Bead autofluor 20382 | Vc quorum ag-2 inactive
COc1cccc(OCC(=O)Nc2c3c(nn2-c2ccc(F)cc2)CS(=O)(=O)C3)c1	none
Cc1ccc(C(=O)NNC(=O)c2ccc(-n3cncn3)c([N+](=O)[O-])c2)cc1	none
Cc1cnc(NC(=O)c2sc(Nc3ccccc3)nc2N)o1	none (no result: Bead autofluor, BoNT A protease, Anthrax LF inh2, BoNT-F LC inh)
CC(C)NC(=O)c1ccc(-c2cccc(C(F)(F)F)c2)o1	Vc quorum ag-1 33 | Vc quorum ag-2 inactive
CCc1ccc(OCc2nnc(SCC(=O)Nc3cccc(C(=O)N4CCOCC4)c3)o2)cc1	BoNT-F LC inh 46.0 | BoNTA LC inh 1 inactive | BoNT-F LC CP1 inactive | LF protease CP1 inactive
CCCn1c(SCC(=O)Nc2ccc(NC(C)=O)cc2)nc2c1c(=O)n(C)c(=O)n2C	none
Cc1cc2oc(=O)cc(-c3ccccc3)c2c(C)c1-c1ccc(C#N)cc1	none | Vc quorum ag-2 inactive
CC(C)(C)OC(=O)NCCCC(CCCNC(=O)OC(C)(C)C)C(=O)O	none | Vc quorum ag-2 inactive
COc1ccc(NC(=O)c2nc3ccccc3s2)cc1	none
CC1(C)Nc2ccc(O)cc2-c2c1ssc2=S	none | Vc quorum ag-2 inactive
Cc1cccc(N(CC(N)=O)C2SC(=O)N(c3ccccc3)C2=O)c1 (stereo not drawn)	Vc quorum ag-1 25 | Vc quorum ag-2 inactive
COCCCn1c(=O)c2ccccc2n2c(=S)[nH]nc12	none
C[C@H](CO)N1C[C@H](C)[C@@H](CN(C)S(=O)(=O)c2ccccc2)Oc2c(NC(=O)Nc3ccc4c(c3)OCO4)cccc2C1=O	Vc quorum ag-1 109 | Vc quorum ag-2 inactive
COc1cccc(Nc2nc(NCCO)c3ccccc3n2)c1	Vc quorum ag-1 40 | Vc quorum ag-2 inactive
Cc1ccc(S(=O)(=O)NCC(=O)N2CCN(S(=O)(=O)c3ccc(Cl)cc3)CC2)cc1C	none
CCc1cc(C(=O)N2CCN(C(=O)c3ccccc3)CC2)sc1C	none | Vc quorum ag-2 inactive
O=C(Oc1ccnc2cc(Cl)ccc12)N1CCCCCC1	Vc quorum ag-1 16.7 (no result: Bead autofluor, BoNT A protease, Anthrax LF inh2, BoNT-F LC inh) | Vc quorum ag-2 inactive
Cc1ccc(C)c(S(=O)(=O)N2CCN(C(=O)c3n[nH]c(=O)c4ccccc34)CC2)c1	Vc quorum ag-1 31.6 | Vc quorum ag-2 inactive
C[C@@H](NC(=O)c1[nH]cnc1C(=O)Nc1ccccc1F)c1ccccc1	none
COc1ccc(-c2ccc(-c3nnc(Cc4ccc(OC)c(OC)c4)o3)cc2)cc1	Bead autofluor 22185 | Vc quorum ag-2 inactive
Cc1cccc(NC(=O)CSc2nnc(-c3ccc(S(=O)(=O)N4CCCC4)cc3)o2)c1	none
CCc1sc(N(C(=O)Cc2ccccc2)c2cccc(F)c2)nc1-c1ccc(C)cc1	none | Vc quorum ag-2 inactive
Cc1ccc2cc(C(c3nnnn3C3CCCC3)N3CCN(c4ccc(F)cc4)CC3)c(=O)[nH]c2c1 (stereo not drawn)	Bead autofluor 22513 | Vc quorum ag-2 inactive
COC(=O)C1CCN(C(=O)CN(C)Cc2ccc(C(C)(C)C)cc2)CC1	BoNT-F LC inh 36, Vc quorum ag-1 41 | Vc quorum ag-2 inactive | BoNTA LC inh 1 inactive | BoNT-F LC CP1 inactive | LF protease CP1 inactive
Cc1occc1-c1nnc(SCC(=O)N2CCN(c3ccccc3)CC2)n1C	none
O=C(NCCCNC(=O)c1cccnc1)c1ccc(Cl)cc1	none
Cc1ccc(CCNC(=O)C2CC(=O)N(C3CCCCC3)C2)cc1 (stereo not drawn)	none
CCCCn1c(=O)[nH]c(=O)c2c1nc(COc1ccc(C#N)cc1)n2CCC	none | Vc quorum ag-2 inactive
COc1ccc(Cc2nnc(NC(=O)C3CC(=O)N(c4ccccc4C)C3)s2)cc1OC (stereo not drawn)	none | Vc quorum ag-2 inactive
CN(Cc1c(F)cccc1Cl)C(=O)CNC(=O)c1sc2ccccc2c1Cl	Bead autofluor inconclusive
CCC(C)NC(=O)c1ccc(CSCc2ccc(Cl)cc2)o1 (stereo not drawn)	none
CC1(NC(=O)C23CC4CC(CC(C4)C2)C3)CCS(=O)(=O)C1 (stereo not drawn)	Vc quorum ag-1 17 | Vc quorum ag-2 inactive
COc1ccc(/C=C/C(=O)N(Cc2cccs2)C2CCS(=O)(=O)C2)cc1 (stereo not drawn)	none (no result: Bead autofluor, BoNT A protease, Anthrax LF inh2, BoNT-F LC inh)
Cc1nc2nc(Cc3ccccc3)[nH]n2c(=O)c1Cl	none | BoNTA LC inh 1 inactive | BoNT-F LC CP1 inactive | LF protease CP1 inactive
Cc1ccc(C)c(OCCC(=O)OCC(=O)NC2CC2)c1	none | Vc quorum ag-2 inactive
O=C(c1cc(-c2ccc3c(c2)OCO3)on1)N1CCN(c2ccc(F)cc2)CC1	none | Vc quorum ag-2 inactive
CCOC(=O)Nc1ccc(NS(=O)(=O)c2ccc(C)cc2)cc1	none
